Screening results: PubChem, several laboratories
697 NFkB inh = inhibitors of the PMA/ionomycin-induced NF-kB reporter in 697 B cells; 697 B-cell NF-kB luciferase reporter, 16 h; 330,000 tested, 0.33% active; AID 435022; inhibition, % at 4 µM; in the data active means inhibition above about 35%
Jurkat NFkB inh = lowers PMA/ionomycin-induced NF-kB signal in Jurkat cells | PMA/ionomycin-induced NF-kB luciferase reporter, luminescence | inhibition, % at 4 µM | AID 435003 | 330,000 tested, 0.53% active; in the data active means inhibition above about 50%
COUP-TFII inh = NR2F2 (human) inhibition, primary screen. inhibition, % at 8.6 µM. 370,000 tested, 0.7% active. HEK293T NGFI-A luciferase reporter, luminescence;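 active means inhibition above a per-plate cutoff, mean inhibition of test wells between control levels plus 3 SD, cut at about 38% in these data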;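 further: cells cotransfected with COUP-TFII expression vector driving the NGFI-A reporter; 0% = median of COUP-TF2 test wells and 100% = reporter-only cells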
Target sequence (P24468 whole entry, looked up): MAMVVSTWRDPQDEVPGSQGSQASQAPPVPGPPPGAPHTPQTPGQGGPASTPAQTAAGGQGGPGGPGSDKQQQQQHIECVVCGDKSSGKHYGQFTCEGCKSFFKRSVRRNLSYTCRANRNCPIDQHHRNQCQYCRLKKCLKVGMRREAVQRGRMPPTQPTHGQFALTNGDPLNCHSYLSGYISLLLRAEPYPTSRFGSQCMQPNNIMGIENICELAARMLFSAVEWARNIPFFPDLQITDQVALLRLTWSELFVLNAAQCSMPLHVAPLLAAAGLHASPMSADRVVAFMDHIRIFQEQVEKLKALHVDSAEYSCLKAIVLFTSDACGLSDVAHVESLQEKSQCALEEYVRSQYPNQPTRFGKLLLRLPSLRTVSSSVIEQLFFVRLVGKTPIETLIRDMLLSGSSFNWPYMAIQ
H9c2 protect = protects H9c2 cardiomyocytes from peroxide injury; 360,000 tested, 0.63% active; H2O2 injury protection, ATPLite, 2 h; protection from H2O2 cell death, % at 20 µM; AID 588492;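 active means compounds giving at least 50% protection of heart cells from peroxide-induced death in the single-dose screen, raw or plate-pattern-corrected value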;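 further: 0% = DMSO wells with peroxide and 100% = DMSO wells without peroxide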
Gli-Sufu block = antagonists of Gli-Sufu signaling; Sufu-KO-LIGHT fibroblasts, Gli luciferase reporter luminescence; inhibition, % at 5 µM; 340,000 tested, 0.74% active;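 active means inhibition above about 55%, limit read from the data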;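 further: 0% = DMSO-treated cells and 100% = wells with medium but no cells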
TAG inh = inhibitors of triacylglycerol accumulation. inhibition, % at 12.5 µM. 230,000 tested, 0.66% active. H9c2 cells, Nile Red lipid (TAG) fluorescence; cells loaded with 200 µM oleic acid;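 active means pattern-corrected inhibition of lipid staining of at least 50% with the nuclear-stain viability signal not falling by more than 50%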;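 further: 0% = DMSO wells and 100% = triacsin C control wells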
The depositor's hits bear a star; · = not tested or not shown. In the library only some 2.6% were active in any assay of this set; here they are far more common.

SMILES | 697 NFkB inh | Jurkat NFkB inh | COUP-TFII inh | H9c2 protect | Gli-Sufu block | TAG inh
O=C1C=CC(=O)c2c(O)c(N3CCN(CCO)CC3)c(Cl)c(O)c21 | · | · | -3 | -15 | 50 | 100*
O=C1c2ccccc2NC(c2cn[nH]c2-c2ccccc2)N1O (stereo not drawn) | 0 | 1 | -4 | 50* | 0 | ·
O=C(Nc1cccnc1)c1ccc(COc2ccccc2Cl)o1 | 17 | 24 | -9 | -5 | 7 | -33
COc1ccc(Cl)cc1NC(=O)CN(C)C(=O)Cn1[nH]c(=O)c2ccccc2c1=O | 13 | -2 | 4 | 84* | 8 | 25
Cc1ccc(C(=O)NCCCCNC(=O)c2ccc(C)o2)o1 | 12 | -6 | 17 | 3 | -2 | -6
CC(OC(=O)Cc1n[nH]c(=O)c2ccccc12)C(=O)Nc1ccc(Cl)cn1 (stereo not drawn) | 12 | 7 | 17 | 58* | 1 | ·
COc1ccc(OC)c(/C=N/NC(=O)CCc2ccc(O)c(O)c2)c1 | -1 | -8 | -5 | 51* | 4 | ·
COC(=O)[C@]12C[C@H](CC(=O)NCc3ccc(C)o3)C(=O)N(Cc3ccc4c(c3)OCO4)C1=C[C@H](COCc1ccccc1)O[C@@H]2C | · | · | 0 | · | · | ·
CN=c1scc(-c2ccc(F)cc2)n1/N=C/c1ccc(O)c(O)c1 | -147 | 33 | 22 | -14 | 58* | 16
O=C1c2ccccc2NC(c2cn[nH]c2-c2ccc(Cl)cc2)N1O (stereo not drawn) | -34 | 33 | 3 | 67* | 2 | ·
O=C(CCc1nc2ccccc2c(=O)[nH]1)N1CCN(c2ccc(F)cc2)CC1 | 1 | -25 | -1 | 72* | 2 | 23
COc1cc(-c2cc(NC(C)=O)c3ncc(-c4ccc(F)cc4)n3c2)cc(OC)c1OC | · | · | -18 | 54* | · | 10
CC1CCN(C2=NC(=O)/C(=C/c3cccc(O)c3)S2)CC1 | 3 | -4 | -8 | 3 | -1 | ·
FC(F)(F)c1nnc2ccc(N3CCCC3)nn12 | -9 | 0 | 1 | 52* | 5 | 35
CC(NC(=O)Nc1nnc(C(F)(F)F)s1)(C(F)(F)F)C(F)(F)F | -90 | 11 | 45* | -35 | -7 | -11
Cc1c(C=O)c2ccccn2c1C(=O)c1ccc(Cl)c([N+](=O)[O-])c1 | 18 | 9 | 0 | 51* | 2 | 2
O=c1c2ccccc2n(Cc2ccco2)n1[C@@H](Cc1ccccc1)Cn1cc(-c2ccc(-c3ccccc3)cc2)nn1 | · | · | -13 | · | · | ·
O=C(NCc1ccc2c(c1)OCO2)c1ccc(Cl)c(S(=O)(=O)NCc2ccccc2)c1 | 2 | -2 | 9 | 2 | -2 | ·
CCC(C)(C)c1ccc(OCCN2C(=O)NC(C)(C)C2=O)cc1 | -1 | -13 | 5 | -5 | 2 | ·
NS(=O)(=O)c1ccc(N=Cc2c(O)n(-c3nccs3)c(=O)c3ccccc23)cc1 | 3 | -5 | -12 | 52* | -6 | 9
Cc1ccc(NC(=O)c2cc(F)c(F)cc2Cl)nc1 | -52 | -71 | -46 | -10 | -90 | 10
COC(=O)c1ccc(Cn2nnc3c(=O)[nH]c(C4CCCN(S(=O)(=O)c5ccccc5)C4)nc32)cc1 (stereo not drawn) | 0 | -6 | 16 | 61* | 6 | ·
O=C(CSc1nc2ccccc2c(=O)[nH]1)c1ccc(O)cc1O | · | · | -8 | 67* | 7 | -1
CCCc1nc2ccccc2c(=O)n1/N=C/c1ccccc1O | 2 | 13 | 1 | 56* | 20 | -2
O=C(CNC(=O)c1nc[nH]c1C(=O)N1CCc2ccccc2C1)OCc1ccccc1 | 9 | 7 | -14 | 105* | -8 | 0
SMILES | 697 NFkB inh | Jurkat NFkB inh | COUP-TFII inh | H9c2 protect | Gli-Sufu block | TAG inh
CC(=O)Nc1cc(-c2cccc(N)c2)cn2c(-c3ccc(C(C)=O)cc3)cnc12 | · | · | 9 | 39 | · | 7
Cc1cccc2c(N=NC(=O)c3ccc(NS(=O)(=O)c4cccs4)cc3)c(O)[nH]c12 | -82 | -18 | -14 | -20 | -50 | 10
CCCCCCSc1ccc([C@H]2N[C@@](Cc3ccccc3)(C(=O)OC)[C@H]3C(=O)N(C)C(=O)[C@@H]23)cc1 | 3 | 9 | 19 | 77* | 5 | -1
[O-]/C(=C(\C(=S)Nc1cccc2ccccc12)[n+]1ccccc1)c1ccc(Cl)s1 | 0 | 9 | -5 | 7 | 9 | 9
NC(=O)c1c(N)[nH]c(C(=O)c2ccccc2)c1-c1ccccc1Cl | · | · | -21 | · | · | ·
COc1cc(-c2cc(NC(C)=O)c3ncc(-c4ccc(C(C)=O)cc4)n3c2)cc(OC)c1OC | · | · | -32 | 61* | · | -7
CC(=O)c1cccc(NC(=O)Nc2ccc3c(c2)N(C)C(=O)CS3)c1 | -3 | 13 | 5 | 52* | 2 | ·
Cc1cc(C)cc(C(=O)OCCCN(C)C2CN(Cc3cn(Cc4ccccc4C(F)(F)F)nn3)S(=O)(=O)C2)c1 (stereo not drawn) | · | · | 10 | · | · | ·
COC(=O)[C@]12C[C@H](CC(=O)NCCCCc3ccccc3)C(=O)N(CCC3=CCCCC3)C1=C[C@H](C(C)(C)C)O[C@@H]2C | · | · | -14 | · | · | ·
Cc1c(C(=O)Nc2ccc3nc(N4CCOCC4)sc3c2)oc2ccccc12 | 2 | -4 | -4 | 58* | 5 | 49
COc1ccc(C(=O)CSc2nnc(-c3ccc(C)cc3)o2)cc1 | 15 | -3 | -7 | -3 | 2 | -12
CN(CC(=O)Nc1ccccc1Br)C(=O)Cn1[nH]c(=O)c2ccccc2c1=O | 5 | -8 | -2 | 83* | -19 | 6
C=CCc1cccc(/C=N/NC(=O)CNc2ccccc2OC)c1O | 10 | 21 | 1 | 63* | -8 | ·
CCOc1cc(S(=O)(=O)N2CCC(Cc3ccccc3)CC2)c(OCC)cc1-n1cnnn1 | -11 | 12 | -7 | 2 | 9 | ·
CCCC[C@H]1C2CC(OC(=O)Nc3cccc(Cl)c3)C(C2)[C@H]2CCCCN21 (stereo partly drawn) | · | · | -14 | · | · | ·
COc1ccc(C(=O)N/N=C/c2ccc(OC)c(COc3c(F)c(F)cc(F)c3F)c2)cc1 | -4 | 3 | -10 | -2 | 8 | 13
O=C(c1cccc(I)c1)N1CCC(Oc2cccnc2)CC1 | · | · | -8 | · | · | ·
Cc1ccccc1C(=O)Nc1ccc2c(C#N)c3nc4ccccc4nc3n2c1 | -9 | 0 | 8 | 65* | 9 | ·
CCOC(=O)C1=NN(C(=O)c2ccco2)C2(CC2)C1 | -10 | 10 | 14 | 72* | 11 | ·
O=C(O)CCCCCCCCCCC1CCC(O)C1O (stereo not drawn) | · | · | 41* | 2 | 1 | 6
CCN(CC)S(=O)(=O)c1ccc2c(c1)C(=NO)c1cc(S(=O)(=O)N(CC)CC)ccc1-2 | -22 | 12 | -15 | -2 | 12 | 53*
